From PubChem
L3MBTL1 inh – blocks human L3MBTL1; 230,000 tested, 0.66% active; AlphaScreen L3MBTL1–H3K9me1 peptide binding; AID 485360; Potency, µM (highest dose often 57.1 µM), usual class: inhibitors; Q9Y468; note: nearly all actives have a fitted effect of over 60% in size
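Displacement of a biotinylated histone H3(1-15) peptide monomethylated at Lys9 (75 nM) from L3MBTL1 (50 nM) was measured by AlphaScreen after a 30 min room-temperature compound incubation; cefsulodin titration served as intraplate control.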
HP1b chromo inh – inhibitors of HP1-beta chromodomain binding to methylated histone tails; AlphaScreen HP1-beta / biotin-H3K9me3 peptide binding; Potency, µM (series often up to 114 µM), hits mostly inhibitors; 390,000 tested, 0.56% active; note: nearly all actives have a fitted effect of over 70% in size
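Compound inhibition of the preformed complex between 50 nM HP1-beta and 50 nM biotinylated H3K9me3 peptide was read by AlphaScreen. Buffer was PBS pH 7.4 with 0.01% Tween-20. Incubations ran 30 min at room temperature, with 10 ug/mL donor/acceptor beads.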
VDR inhibitor – blocks the human vitamin D receptor. VDR-SRC2-3 peptide fluorescence polarization, 2 h. Potency, µM, usual class: inhibitors. 400,000 tested, 0.93% active. AID 504847
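Two reagent solutions held at 4 deg C in the dark were dispensed, compounds pinned at 23 nl, and the mixture incubated 2 h at room temperature. Read-out: fluorescence polarization of VDR–SRC2-3 peptide binding.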
PLK1 PBD block – PLK1 (human) polo-box domain binding inhibition. Plk1 PBD binding of FITC phosphopeptide, fluorescence polarization. Potency, µM, most hits filed as inhibitors. 360,000 tested, 2.8% active. AID 720504; note: series mostly up to about 57 µM; nearly all actives have a fitted effect of over 65% in size
Target sequence (P53350 whole entry, looked up, the tested form may be a part): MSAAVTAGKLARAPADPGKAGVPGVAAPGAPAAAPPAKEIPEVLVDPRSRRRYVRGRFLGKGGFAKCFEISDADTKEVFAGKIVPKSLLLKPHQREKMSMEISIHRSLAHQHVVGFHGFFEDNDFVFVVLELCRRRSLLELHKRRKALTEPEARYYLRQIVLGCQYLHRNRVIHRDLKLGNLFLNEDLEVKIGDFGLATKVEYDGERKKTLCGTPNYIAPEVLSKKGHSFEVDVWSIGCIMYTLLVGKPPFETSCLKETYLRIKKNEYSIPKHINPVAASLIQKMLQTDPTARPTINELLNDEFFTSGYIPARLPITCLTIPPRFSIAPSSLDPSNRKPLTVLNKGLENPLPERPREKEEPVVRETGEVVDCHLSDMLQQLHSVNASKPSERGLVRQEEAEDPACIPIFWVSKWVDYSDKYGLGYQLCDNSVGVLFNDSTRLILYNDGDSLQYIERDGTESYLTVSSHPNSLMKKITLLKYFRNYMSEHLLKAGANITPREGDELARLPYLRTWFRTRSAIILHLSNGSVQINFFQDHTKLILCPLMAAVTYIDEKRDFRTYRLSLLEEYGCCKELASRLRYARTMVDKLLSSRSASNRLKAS
BAZ2B block – BAZ2B (human) inhibition; AlphaScreen BAZ2B-H3K14Ac peptide displacement; Potency, µM (doses to about 114 µM), actives largely listed as inhibitors; 360,000 tested, 4.4% active; note: nearly all actives have a fitted effect of over 60% in size
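In this displacement format the biotinylated H3(5-23) peptide acetylated at Lys14 serves as ligand at 50 nM, with BAZ2B at 50 nM in PBS pH 7.4 containing 0.01% Tween-20. Donor and acceptor beads are 10 ug/mL final.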
JMJD2A Tudor – JMJD2A Tudor domain (human) inhibition | O75164 | AlphaScreen JMJD2A-Tudor / H3K4me3 peptide binding | Potency, µM (titrated, usually from 114 µM), most hits filed as inhibitors | 390,000 tested, 4.4% active; note: nearly all actives have a fitted effect of over 50% in size
Numbers stand for hits; – = inactive; ? = inconclusive; · = no result given; [ ] = dose if it differs, or a comment. Hits are enriched below; roughly 6.9% of the tested compounds scored in any of these assays. Calls come from the whole dose curve; as a rule, active = well fitted curve in the direction sought with a large enough effect; inconclusive = small, poorly fitted or top-dose-only effect, or another doubt; inactive = no such curve, though single readings can be large; an effect the other way counts as inactive or inconclusive.

SMILES | L3MBTL1 inh | HP1b chromo inh | VDR inhibitor | PLK1 PBD block | BAZ2B block | JMJD2A Tudor
O=C(COC(=O)COc1ccccc1)Nc1ncc([N+](=O)[O-])s1 | – | – | ? | 17µM | – | 79µM
OC[C@@H]1CN(Cc2ccc(Cl)cc2)C[C@H](n2cnc3c(NC4CC4)ncnc32)O1 | · | · | · | – | · | ·
Cc1ccccc1C(=O)Nc1c(C(=O)N(CCN(C)C)Cc2ccco2)oc2ccccc12 | · | – | – | – | ? | –
CC(C)C(=O)Nc1cccc(NC(=O)c2cccc(F)c2)c1 | – | – | – | – | – | –
S=C(Nc1ccccc1)Nc1nc2ccccc2n1CCOc1ccc(Br)cc1 | 6.31µM | – | – | – | 3.16µM | ?
CCN(Cc1ccccc1)S(=O)(=O)c1ccc(C(=O)N(CCCN(C)C)c2nc3cc4c(cc3s2)OCO4)cc1 | · | – | – | – | 25.1µM | 56.2µM
COc1cc(/C=C2\SC(=S)N(NC(=O)c3ccccc3OC)C2=O)ccc1O | · | 25.1µM | – | – | 20µM | ?
COc1ccccc1/C=N/N1CCN(c2ccc(Cl)cc2)CC1 | –[2.29 µM] | – | – | – | 50.1µM | 39.8µM
CCOC(=O)c1c2c3c(c(Cl)ccc3[nH]c1=O)C(=O)c1ccccc1-2 | – | – | – | ? | 31.6µM | –
COc1cccc2sc(NN)nc12 | · | ? | ? | – | · | ?
CCS(=O)(=O)N1CCN(C2CCC(c3ccccc3)CC2)CC1 (centres undefined) | – | · | · | · | 50µM | ·
Cc1ccccc1-n1c(C)cc(/C=C2/C(=N)N3C(c4ccccc4)=CSC3=NC2=O)c1C | – | – | – | – | – | –
Cc1ccc(NC(=O)CCCn2c3ccccc3c(=O)c3cc(C)ccc32)c(Br)c1 | · | – | – | · | – | –
CC(C)(CNC(=O)c1cccc(S(=O)(=O)Nc2ccc(SC(F)F)cc2)c1)N1CCOCC1 | · | – | – | 13.4µM | · | –
Cc1cccc(NC(=O)CSCC(=O)Nc2ccccc2C(=O)NC2CC2)c1 | – | – | – | – | – | –
COc1ccc(Cl)cc1NC(=O)Cn1cc(C(=O)c2ccncc2)c(=O)c2cc(C)ccc21 | · | – | – | · | – | –
COc1ccc(CNC2CCCc3ccccc32)c(OC)c1 (centres undefined) | – | ? | – | – | – | 50µM
O=C(CSc1cn[nH]n1)Nc1ccccc1C(=O)O | · | – | – | ? | – | 79.4µM
O=C(NCc1nc2ccccc2[nH]1)C1=C[C@H](c2ccc(C(F)(F)F)cc2)C[C@H](OCCCCO)O1 | · | – | – | – | · | –
O=C(O)c1cccnc1Nc1cccc(C(F)(F)F)c1 | – | – | ? | – | 79µM | –
CCOc1cc(/C=C2\SC(=S)N(NS(=O)(=O)c3ccc(C)cc3)C2=O)ccc1O | · | – | – | – | · | ?
O=C(CN1C(=O)CSC1=O)Nc1ccc(F)c(F)c1F | – | ? | – | 23.8µM | – | ?
Cc1cccc(NC(=O)CSc2nnc(NC(=O)CN3CCCCC3)s2)c1 | – | · | · | · | – | ·
COc1cccc(/C=N/NC(=O)c2cc3cc([N+](=O)[O-])ccc3s2)c1O | ? | ? | – | ? | 22µM | 63µM
COc1cc(NC(=O)CCc2c(C)nc3nc(-c4cc(OC)cc(OC)c4)nn3c2C)cc(OC)c1 | · | – | – | · | – | –
SMILES | L3MBTL1 inh | HP1b chromo inh | VDR inhibitor | PLK1 PBD block | BAZ2B block | JMJD2A Tudor
O=C1NC(=S)N(c2cccc(Cl)c2)C12CCCCC2 | – | – | – | – | – | –
O=C(CN1C(=O)C2CCCCC2C1=O)NC1CCCc2ccccc21 (centres undefined) | – | – | – | – | – | –
O=C(O)CC1(CC(=O)Nc2ccccc2N2CCOCC2)CCCC1 | – | – | – | – | – | –
COc1cccc(NS(=O)(=O)c2cc(C)ccc2OC)c1 | – | – | ? | 8.4µM | – | ?
O=C(Cc1ccccc1)Nc1sc2c(c1C(=O)Nc1cccc(Cl)c1)CCCC2 | · | · | · | · | · | –
CC1CCc2nc(/C(C#N)=C/c3ccncc3)sc2C1 (centres undefined) | – | – | – | – | – | –
COC(=O)c1cc(NC(=O)c2nccnc2C(=O)O)cc(C(=O)OC)c1 | · | – | – | – | – | 56.2µM
Cc1cc(C)c2c(c1)/C(=N/NC(=O)c1ccc(O)cc1)CCC2 | – | – | – | – | – | –
CC(C(=O)Nc1ccc2c(c1)OCO2)N1CCC(N2CCCCC2)CC1 (centres undefined) | – | – | – | – | 50µM | 25µM
CCN(CC)c1ccc(NC(=O)CCS(=O)(=O)c2cccc3nsnc23)c(C)c1 | – | ? | – | – | ? | 56µM
CCc1nnc(NC(=O)c2ccc(S(=O)(=O)N(CC)Cc3ccccc3)cc2)o1 | – | – | – | 2.99µM | 50.1µM | –[11.4 µM]
O=C(NC(=S)NNC(=O)c1ccccc1O)c1cccnc1 | ? | – | – | ? | ? | 56µM
Cc1cnc(CNc2ncncc2-c2ccccc2C)cn1 | · | · | – | · | · | ·
CCN(CC)S(=O)(=O)c1ccc(O)c(NC(=O)COc2ccc(S(=O)(=O)N3CCOCC3)cc2)c1 | · | ? | ? | 24µM | · | ?
COc1ccc(CCCNC(=O)C2Cc3c(-c4cccc(C(C)=O)c4)ccnc3O2)cc1 (centres undefined) | · | · | · | – | · | ·
N[C@H](Cc1cc(I)c(Oc2cc(I)c(O)c(I)c2)c(I)c1)C(=O)O | · | · | – | · | · | ·
O=C(NCc1ccc(Cl)cc1)c1ccc(CNS(=O)(=O)c2ccc(F)cc2)cc1 | · | – | – | · | – | –
COc1ccc(OC)c(CNc2ncnc3onc(C)c23)c1 | · | – | – | · | – | –
CCCC(=O)Nc1nc(C)c(-c2csc(Nc3ccc(Cl)cc3)n2)s1 | – | ? | – | – | 28µM | ?
Cc1ccc2c(c1)NCCO2 | – | – | – | – | · | 50.1µM
Brc1cccc(-c2nnc(-c3ccccc3)o2)c1 | –[11.4 µM] | – | – | – | – | –
Cc1ccc(C(=O)Nc2nnc(S(=O)(=O)N(C)Cc3ccc(Cl)cc3)s2)cc1 | · | – | – | · | – | –
